The results in this text go back to ChEMBL document CHEMBL3988442, “University of Dundee, Small-Polar-MMV Screening Library” (2021).

Molecules are shown by their SMILES. Out of some 48,000 compounds screened, about 13,000 (27%) showed an effect of 50% or more. The list shows a part of the results.

The test system of this test is Wolbachia pipientis. As to the kind of experiment: Anti-Wolbachia Cell-Based Screen. The test is classed as functional. The arrangement: scale not given: in the data most compounds retested in dose-response had high values. The settings on record: 5 µM.
`O=C(CCc1ccco1)Nc1ccc(Br)cn1`: the “Percent Effect” value was found to be -1.221%.

As to `O=C(NC1CCS(=O)(=O)C1)c1sccc1OC(F)F` (stereo not drawn), the “Percent Effect” value is given as 15.29%.

For `Cn1c(CO)nnc1SCc1c(F)cccc1Br`, the “Percent Effect” value is listed as 6.099%.

In the case of `Cc1ncc2c(n1)CN(CC(=O)Nc1ccncc1)CC2`, the “Percent Effect” value turned out to be 3.82%.

As to `CN(Cc1cccnc1)C1CC2(CCN(C(=O)c3ccnnc3)CC2)C1`, the “Percent Effect” value was 9.482%.

Regarding `CC(C)CC(c1nc(-c2cnn(C)c2)no1)N1CCCCC1=O` (stereo not drawn), the “Percent Effect” value came out at 17.74%.

As to `CCOc1ccccc1C(CC(=O)O)NC(C)=O` (stereo not drawn), the “Percent Effect” value is listed as 10.47%.

As to `O=C(CCSc1ccccc1F)NS(=O)(=O)c1ccc2c(c1)OCCO2`, the “Percent Effect” value turned out to be -3.97%.

On to `Cc1cc(NCCO)nc(N2CCN(C)CC2)c1C#N`, for which the “Percent Effect” value is given as 2.525%.

Consider `CS(=O)(=O)NC[C@H]1OC[C@H]2CN(Cc3ccsc3)CC[C@H]21.O=C(O)C(F)(F)F`, for which the “Percent Effect” value is reported as 114.3%.

Turning to `CN(C)C(=O)N1C[C@@H]2CC[C@H](C1)N(C/C=C/c1ccc(F)cc1)C2`, the “Percent Effect” value came out at 7.662%.

`COc1ncccc1C(=O)NC1CCOc2ccccc21` (stereo not drawn): the “Percent Effect” value was 117.1%.

For `c1ccc(Oc2ccc(CNCC3CNc4ccnn4C3)cn2)cc1` (stereo not drawn), the “Percent Effect” value is 117.1%.

As for `Cc1nc(CNC2(C(=O)OC(C)(C)C)CCCC2)oc1C`, the “Percent Effect” value is -20.11%.

For the molecule `OC1(Cn2ccc3ccncc32)CCN(Cc2ccccn2)CC1`, the “Percent Effect” value was determined as -11.69%.

As for `N#Cc1csc(CN(CC(=O)N2CCCC2)CC2CCCO2)c1` (stereo not drawn), the “Percent Effect” value is reported as 4.573%.

Consider `Cn1cccc1C(=O)OCCNC(=O)c1ccccc1`, for which the “Percent Effect” value is on record as -6.195%.

For `Cc1nc(N(C)C)nc(NCCc2ccccn2)c1C`, the “Percent Effect” value was 85.61%.

In the case of `CC(=O)N1CCC[C@H]1C(=O)NCCOc1cccc(Cl)c1`, the “Percent Effect” value was 1.208%.

For `O=S(=O)(c1ccc(F)cc1)N1CCCC1c1cc[nH]n1` (stereo not drawn), the “Percent Effect” value was determined as 93.9%.

As for `O=C(c1ccccc1C(F)(F)F)N1CC[C@@H](N2CCC(O)CC2)[C@H](O)C1`, the “Percent Effect” value is recorded as -4.117%.

Consider `Cc1ncsc1C(=O)N1CCCC(c2cc(C(F)F)n3ncnc3n2)C1` (stereo not drawn), for which the “Percent Effect” value came to 110.2%.

Regarding `CN(CCNC(=O)NCc1ccncc1)C1CCCC1`, the “Percent Effect” value is on record as 0.2327%.

`Fc1ccc(-c2n[nH]cc2-c2ccnc(NCCN3CCCC3)n2)cc1`: the “Percent Effect” value is listed as 7.952%.

With `COc1ccc(CN2CCC(O)(CN3CCCCC3)C2)c(C)c1` (stereo not drawn), the “Percent Effect” value is recorded as 1.46%.

With `CC(=O)N1CCCCCC1C1CCN(Cc2nc(C3CC3)no2)CC1` (stereo not drawn), the “Percent Effect” value is given as -6.899%.

In the case of `Cc1ccc2c(c1)CN(C(=O)c1cccs1)C(CN(C)C)CO2` (stereo not drawn), the “Percent Effect” value was 64.15%.

Turning to `Cc1cc(C(=O)NCCC(C)C)ccc1NS(C)(=O)=O`, the “Percent Effect” value is given as 2.329%.

For `CN(C)C(=O)NCc1cc2n(n1)CCCN(C[C@H]1[C@@H]3CNC[C@@H]31)C2`, the “Percent Effect” value was -16.67%.

As for `CCc1ncnc(N2CCOCC2C2CC2)c1F` (stereo not drawn), the “Percent Effect” value was 106.4%.

For `Cn1ccc(C(=O)N2CCN(c3ccccn3)CC2)cc1=O`, the “Percent Effect” value was 94.46%.

As for `CN(C(=O)Nc1cccnc1)C1CCN(c2ccc(Cl)cc2)CC1`, the “Percent Effect” value is on record as 102.5%.

Consider `CN(CCCC1CCCC1)C(=O)c1cc(CN2CCC(O)CC2)on1`, for which the “Percent Effect” value was -12.63%.

For the molecule `CCn1c(C2CCCN(Cc3ccc4ccccc4n3)C2)nn(C)c1=O` (stereo not drawn), the “Percent Effect” value amounted to 31.19%.

`CCCN1CCC(N(C)CCC(=O)Nc2ccccc2SC)CC1`: the “Percent Effect” value is recorded as -1.207%.

For `COCc1nnc(-c2cccc(C(=O)OC(C)C)c2)o1`, the “Percent Effect” value was -21.92%.

Turning to `CCCn1ncc(C(=O)N2CCN(C3CCSCC3)CC2)c1C`, the “Percent Effect” value is 7.373%.

Turning to `COCCOCCNC(=O)N1CCc2c(F)ccc(F)c2C1`, the “Percent Effect” value was -0.5371%.

In the case of `COCCNC(=O)NCc1cc(-c2cccs2)n(C2CCCC2)n1`, the “Percent Effect” value stood at 108.7%.

On to `CN1C(=O)CCC12CCCN(C(=O)c1ccncc1F)C2.O=C(O)C(F)(F)F` (stereo not drawn), for which the “Percent Effect” value is 113.9%.

As to `Cc1cc(CNC(=O)CN2CCN(C(=O)OC(C)(C)C)CC2)ccc1F`, the “Percent Effect” value is listed as -110.5%.

With `O=C(NC1(c2nnn(CC3CC3)n2)CCCC1)c1ccccc1`, the “Percent Effect” value is -31.69%.

As for `COc1ccc(F)cc1CSCC(=O)N(C)C1CC1`, the “Percent Effect” value was -12.98%.

Turning to `COc1ccccc1OCC(=O)n1ncc(C#N)c1N`, the “Percent Effect” value is -0.431%.

For `Cl.O=C(CCC1CCCC1)NCCn1nc(C2CCNC2)c2nccnc21` (stereo not drawn), the “Percent Effect” value is given as -7.206%.

On to `CCCSCC(=O)N1C[C@@H](NC(C)=O)[C@H](c2ccc(OC)cc2)C1`, for which the “Percent Effect” value is 13.13%.

`O=C(O)C(F)(F)F.O=C1[C@@H]2CCN(Cc3ccoc3)C[C@@H]2OCCN1Cc1cccc(F)c1`: the “Percent Effect” value was 7.665%.

`Cc1nc(C)n(CC2CCCCN2CCCO)n1` (stereo not drawn): the “Percent Effect” value came out at 0.7848%.

As to `O=C(C1CN(Cc2ccoc2)CC12CCOCC2)N1CCCC1` (stereo not drawn), the “Percent Effect” value is given as -22.56%.

Regarding `CN(C)C(=O)CN1CCC2(CC1)COc1ccccc1S(=O)(=O)N(C)C2.O=C(O)C(F)(F)F`, the “Percent Effect” value is given as 107.3%.

On to `NC(=O)CN(CC(N)=O)Cc1cccc(Oc2ccccc2)c1`, for which the “Percent Effect” value turned out to be -1.216%.

For `CCc1noc(CS(=O)(=O)c2cccc(OC)c2)n1`, the “Percent Effect” value is -12.89%.

Consider `CC(C)N1CC2(CCCN(c3ncc(Cl)cc3F)C2)CCC1=O` (stereo not drawn), for which the “Percent Effect” value is reported as -5.351%.

For `Cc1cc(CNc2cncc(C(=O)N(C)C)n2)c2[nH]c(C)c(C)c2c1`, the “Percent Effect” value was 5.027%.

With `NC(=O)c1nc(CN2CCOC(C(F)(F)F)C2)no1` (stereo not drawn), the “Percent Effect” value was -3.309%.

Consider `CCn1ncnc1C(C)NC(=O)C1CCN(C(=O)COC)CC1` (stereo not drawn), for which the “Percent Effect” value is 0.6867%.

As to `O=C(C1CC(=O)N(C2CCCC2)C1)N1CCN(CCn2cccc2)CC1` (stereo not drawn), the “Percent Effect” value is recorded as -10.58%.

Turning to `Cc1ccc(N2C[C@@H]3CN(C(=O)c4ccccc4)CCO[C@@H]3C2)nn1.O=C(O)C(F)(F)F`, the “Percent Effect” value stood at -9.523%.

Regarding `CCc1nc(CC(=O)N2CCCC2c2c(C)nn(C)c2OC)cs1` (stereo not drawn), the “Percent Effect” value turned out to be 118.7%.

As to `Cc1ccc(-c2nnc(C(C)N3CCn4c(C)nnc4C3)o2)cc1` (stereo not drawn), the “Percent Effect” value is reported as 7.305%.

In the case of `CCC(=O)N1CCc2[nH]cnc2C12CCN(CC1CCOC1)CC2` (stereo not drawn), the “Percent Effect” value was -0.5236%.

For `Cc1n[nH]c(C)c1NC(=O)C1CCCN(C(=O)NCC(C)C)C1` (stereo not drawn), the “Percent Effect” value is reported as 113.5%.

Take `Cc1ccc(S(=O)(=O)NC(=O)c2cc(S(C)(=O)=O)ccc2C)s1`: the “Percent Effect” value is 12.42%.

As for `CCOC(=O)C1CCCN(c2nccc(-n3nc(C)cc3C)n2)C1` (stereo not drawn), the “Percent Effect” value amounted to 112.5%.

For `CCN(Cc1cccc2c1OCO2)C(=O)Nc1ccccn1`, the “Percent Effect” value was found to be 122.5%.

With `CCc1cc(N2CCC(F)(F)CC2)n2nc(C)c(C)c2n1`, the “Percent Effect” value is -3.857%.

For the molecule `COc1cc(Br)c(CNC(C)c2nnc3n2CCC3)cc1OC` (stereo not drawn), the “Percent Effect” value was 2.226%.

As for `COc1ncccc1CNC(=O)N(Cc1ccccc1F)C1CC1`, the “Percent Effect” value turned out to be -13.4%.

For the molecule `Cc1cnn(CC2CCCN2C(=O)c2ccc(OC(C)C)nc2)c1` (stereo not drawn), the “Percent Effect” value is recorded as -7.33%.

As for `CCOC(=O)c1coc(N2CCN(C(=O)c3cccc(OC)c3)CC2)n1`, the “Percent Effect” value is reported as -22.87%.

As to `FC(F)(F)c1n[nH]c2c1CN(CCc1ccccn1)CC2`, the “Percent Effect” value is -4.323%.

Consider `Cn1nc(CNC(=O)c2ccc(Cl)cc2)c2c1CCOC2`, for which the “Percent Effect” value is -28.17%.

For `Cc1ccc(C(=O)N2CCN(Cc3ccsc3)CC2)n1C`, the “Percent Effect” value is -3.003%.

Consider `O=C(NCCNc1ncccn1)C1CCN(CC(F)(F)F)CC1`, for which the “Percent Effect” value worked out at 1.799%.

In the case of `CCC1=N[C@@]2(CC[C@@H]3CN(Cc4ccc(F)cc4)C[C@@H]32)C(=O)N1C.O=C(O)C(F)(F)F`, the “Percent Effect” value is reported as 103.7%.

Take `Cn1cnnc1S(=O)(=O)Cc1cc(Cl)c2c(c1)OCO2`: the “Percent Effect” value is listed as -6.914%.

On to `COCC1CC2(CCN(Cc3cccnc3)CC2)CN1c1ncccn1.O=C(O)C(F)(F)F.O=C(O)C(F)(F)F.O=C(O)C(F)(F)F` (stereo not drawn), for which the “Percent Effect” value is -11.87%.

On to `O=C(c1ccc2c(c1)[nH]c(=O)n2[C@H]1CC[C@H](O)CC1)N1CCOCC1`, for which the “Percent Effect” value is given as 1.877%.

Regarding `CN(Cc1cnccn1)C(=O)Nc1cc(F)cc(N2CCCC2)c1`, the “Percent Effect” value is given as 16.17%.

Turning to `N[C@@H]1CCN(Cc2ccc(-c3nc(-c4cccnc4)cc(=O)[nH]3)cc2)C1`, the “Percent Effect” value is listed as 4.047%.

Turning to `CC(C(=O)N1CCCN(Cc2ccc(C#N)cc2)CC1)n1ccnc1` (stereo not drawn), the “Percent Effect” value was -13.4%.

As to `CCC1CCCCN1C(=O)CCn1cnc2sccc2c1=O` (stereo not drawn), the “Percent Effect” value is given as 3.224%.

Regarding `O=C(c1ccco1)N1CCCC(c2cc(C(F)(F)F)n3ncnc3n2)C1` (stereo not drawn), the “Percent Effect” value amounted to 95.67%.

As for `CCOC1CCN(CCc2nc(-c3cccc(Cl)c3)no2)CC1`, the “Percent Effect” value is given as 9.803%.

With `C[C@]1(O)CN(Cc2ccc(C(=O)O)cc2)CC[C@@H]1Oc1cccc(F)c1`, the “Percent Effect” value is 71.72%.

Consider `O=C(O)C(F)(F)F.O=C(O)C(F)(F)F.O=C(c1ccncc1)N1CCCC2(CCN(c3cccnc3)C2=O)C1` (stereo not drawn), for which the “Percent Effect” value worked out at -3.414%.

With `NCCCn1nc(C(F)(F)F)c2c1CCC2`, the “Percent Effect” value worked out at 77.67%.

In the case of `CCC(CC)C(=O)NS(=O)(=O)c1ccc(C#N)cc1C(F)(F)F`, the “Percent Effect” value was 103.7%.

Consider `Cc1nc(CN2CCO[C@H]3CN(C(=O)c4cscn4)C[C@H]32)cs1`, for which the “Percent Effect” value was -19.39%.

Regarding `Cc1cc(C)n(C2CN(c3nc(-c4ccncc4)nc4c3CCC4)C2)n1`, the “Percent Effect” value was determined as -1.448%.

For `COCCCNc1nc(CNC(=O)C2CCC2)cc(-c2ccco2)n1`, the “Percent Effect” value is listed as 103.2%.

Turning to `Cc1cc(=O)c2ccccc2n1CC1CCN(C(C)C)C1` (stereo not drawn), the “Percent Effect” value is on record as -7.176%.

As to `CCCN(Cc1ccc(OC)nc1)Cc1ccccc1OC`, the “Percent Effect” value is reported as 7.541%.
